# Source: PubChem (The Scripps Research Institute Molecular Screening Center)
# PME-1 primary = PME-1 inhibitors via competitive probe labeling, primary screen, biochemical, fluorescence polarization, FP-Rh probe, HTS. Protein phosphatase methylesterase 1 (Homo sapiens), Q9Y570. recombinant PME-1. inhibition, % at 5.9 µM. hit rate 0.53% among 320,000;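 active means inhibition above the campaign mean of all compounds plus 3 SD, cut at about 26% in these data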;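 further: competitive labeling of PME-1 active site by serine hydrolase directed probe; 0% = PME-1 with DMSO and 100% = wells lacking PME-1 enzyme; inhibitors block probe labeling so polarization falls and inhibition rises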
# Target sequence (Q9Y570 whole entry, looked up): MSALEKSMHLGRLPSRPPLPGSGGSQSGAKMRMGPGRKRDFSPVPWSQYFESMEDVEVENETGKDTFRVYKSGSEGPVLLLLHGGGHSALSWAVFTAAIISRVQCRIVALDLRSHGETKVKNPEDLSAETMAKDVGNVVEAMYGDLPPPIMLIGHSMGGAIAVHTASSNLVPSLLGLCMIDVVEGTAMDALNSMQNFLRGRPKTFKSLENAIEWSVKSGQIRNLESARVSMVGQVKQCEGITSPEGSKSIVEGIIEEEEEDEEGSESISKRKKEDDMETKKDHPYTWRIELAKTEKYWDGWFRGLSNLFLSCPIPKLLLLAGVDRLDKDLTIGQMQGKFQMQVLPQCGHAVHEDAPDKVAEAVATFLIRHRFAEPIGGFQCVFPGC
# PAFAH1B3 inh = PAFAH1B3 enzyme inhibitors, primary screen, biochemical, fluorescence polarization, human. Platelet-activating factor acetylhydrolase IB subunit alpha1 (Homo sapiens), Q15102. recombinant PAFAH1B3, FP-rhodamine probe. inhibition, % at 3.39 µM. hit rate 0.28% among 340,000;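 active means inhibition above the screen-wide average of all tested compounds plus 3 SD, cut at about 25% in these data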;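 further: 0% = enzyme with DMSO only and 100% = wells lacking PAFAH1B3 protein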
# PAFAH2 inh = PAFAH2 enzyme inhibitors, primary screen, biochemical, fluorescence polarization, human; recombinant PAFAH2, FP-rhodamine activity probe; Platelet-activating factor acetylhydrolase 2, cytoplasmic (Homo sapiens), Q99487; hit rate 0.99% among 340,000; inhibition, % at 3.39 µM;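 active means inhibition above the mean over all tested compounds plus 3 SD, cut at about 30% in these data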;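 further: inhibitors block probe labeling of enzyme so polarization drops; 0% = enzyme with DMSO and 100% = wells lacking PAFAH2 protein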
# PAFAH1B2 inh = PAFAH1B2 enzyme inhibitors, primary screen, biochemical, fluorescence polarization, human; AID 492953, 2010; hit rate 1.2% among 340,000; inhibition, % at 3.39 µM; recombinant PAFAH1B2, FP-rhodamine activity probe;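 active means inhibition above the mean of all tested compounds plus 3 SD, cut at about 24% in these data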;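 further: 0% = enzyme with DMSO and 100% = wells lacking PAFAH1B2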
# Target sequence (P68402 whole entry, looked up): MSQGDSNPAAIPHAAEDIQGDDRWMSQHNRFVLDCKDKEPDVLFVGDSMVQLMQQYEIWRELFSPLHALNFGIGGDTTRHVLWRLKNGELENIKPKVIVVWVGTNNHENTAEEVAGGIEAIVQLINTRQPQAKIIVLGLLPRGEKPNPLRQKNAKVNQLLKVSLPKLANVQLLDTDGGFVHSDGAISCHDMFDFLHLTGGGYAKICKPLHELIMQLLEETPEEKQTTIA
# pPAFAH inh = pPAFAH enzyme inhibitors, primary screen, biochemical, fluorescence polarization, human | Platelet-activating factor acetylhydrolase (Homo sapiens), Q13093 | recombinant pPAFAH, FP-rhodamine probe fluorescence polarization | inhibition, % at 3.39 µM | hit rate 1.5% among 330,000;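 active means inhibition above the mean inhibition across the screen plus 3 SD, cut at about 25% in these data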;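 further: inhibitors block binding of the rhodamine activity-based probe so polarization drops; 0% = enzyme with DMSO and 100% = wells lacking pPAFAH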
# Fam108B counter = mouse Fam108B serine hydrolase inhibitors, primary screen, counter-screen for RBBP9 inhibitor project, biochemical, fluorescence polarization. AID 1947, 2009. recombinant Fam108B, FP-Rh probe fluorescence polarization. hit rate 0.33% among 300,000. inhibition, % at 9.51 µM;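 active means inhibition above the screen mean inhibition plus 3 SD, computed separately per campaign, cut at about 18% in these data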;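 further: inhibitors lower polarization as less probe binds the enzyme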
# * marks the source's active call; other numbers are inactive results; nt = no result shown. Only some compounds are listed: those with a hit (about 2.9% of all), similar ones and a draw of the others.
SMILES,PME-1 primary,PAFAH1B3 inh,PAFAH2 inh,PAFAH1B2 inh,pPAFAH inh,Fam108B counter
O=C(CCn1cnnn1)Nc1ccc(F)cc1,0,0,7,-5,3,6
Nc1nc(NCC(=O)O)nc(NCc2ccccc2)c1[N+](=O)[O-],-1,10,-1,28*,4,-2
NC(=S)N/N=C/c1cccc(O)c1O,1,1,0,7,32*,5
Cc1nnc(SCC(=O)Nc2nc(-c3ccc(F)cc3)cs2)[nH]c1=O,2,5,2,30*,6,-5
Cc1ccc(NCC(=O)N/N=C\C(Br)=C\c2ccccc2)cc1,0,14,-8,7,27*,0
CCN1C(=O)[C@@H]2[C@@H](c3ccc(SC4CCCCC4)cc3)N3CCC[C@@]3(C(=O)OC)[C@@H]2C1=O,-7,14,1,3,29*,1
CC(C)CNC(=O)COC(=O)c1c2c(nc3ccccc13)/C(=C\c1cccs1)CC2,nt,2,-1,2,nt,nt
COc1ccc(-c2nn(CCC(=O)O)cc2/C=C2\SC(N)=NC2=O)cc1,5,16,3,4,-3,1
O=C(NNC(=S)NCc1ccco1)c1ccc(Cl)s1,-1,3,11,-4,6,10
COc1cc2c(c(OC)c1OC)-c1ccc(OC)c(=O)cc1[C@@H](NC(C)=O)CC2,-6,3,-2,3,-2,2
CC(=O)Nc1ccc(N/C=C/C(=O)c2ccco2)cc1,5,-4,-4,3,3,0
O=C(O/N=C(\c1ccccc1)c1ccncc1)c1ccccc1F,3,4,53*,33*,9,1
Cc1ccc(NC(=O)COC(=O)CC2CCCC2)cc1F,nt,0,79*,-2,30*,nt
CCOC(=O)c1sc2nc(C)nc(SC(C)C(=O)N(C)c3ccccc3)c2c1C (stereo not drawn),7,11,-1,2,2,nt
Cn1c(CNC(=O)CNS(=O)(=O)c2ccc(Br)cc2)cc(=O)n(C)c1=O,-3,6,4,4,2,4
O=C(NCCSc1ncc(-c2ccc(F)cc2)[nH]1)c1ccc2c(c1)OCO2,6,2,3,33*,1,11
O=C(CNc1cccc2ccccc12)N/N=C/c1ccccn1,13,nt,nt,nt,11,0
O=C(CCn1c(=O)[nH]c2ccccc2c1=O)N1CCN(c2cccc(C(F)(F)F)c2)CC1,1,1,-25,31*,-2,0
CN(c1ccccc1)S(=O)(=O)c1cccc(NC(=O)CSc2ncn[nH]2)c1,-1,-1,4,25*,2,0
Cc1ccc(NS(=O)(=O)c2ccc3c(c2)CC(=O)N3)c(C)c1,-1,7,5,9,33*,-1
O=C(Oc1c(CN2CCOCC2)cc(Cl)c2cccnc12)c1ccccc1,-1,9,1,6,3,-2
c1ccc(CN2CCN(C(c3ccccc3)c3nnnn3Cc3ccccc3)CC2)cc1 (stereo not drawn),1,2,14,15,6,1
O=C(CCSCCC(=O)NN=Cc1ccccc1O)NN=Cc1ccccc1O,nt,2,-6,11,nt,nt
Cc1onc(NC(=O)NC(=O)c2c(F)cccc2Cl)c1Br,15,4,-3,5,-3,-1
O=C(Nc1ccc2c(c1)OCO2)N1CCCc2ccccc21,0,0,-4,0,2,4
SMILES,PME-1 primary,PAFAH1B3 inh,PAFAH2 inh,PAFAH1B2 inh,pPAFAH inh,Fam108B counter
O=C(CN1C(=O)/C(=C/c2ccco2)SC1=S)Nc1ccc(O)c(C(=O)O)c1,-32,19,14,4,33*,11
Cc1ccc(-c2nc(CSCC(=O)N3CCN(C(=O)c4ccco4)CC3)c(C)o2)cc1,5,2,7,0,-4,0
CCc1ccc2c(c1)c(N=NC1=NC(=O)CS1)c(O)n2CC,5,5,12,6,6,6
N#Cc1nc(COc2ccc(Cl)cc2)oc1NCc1ccc2c(c1)OCO2,-3,3,-4,29*,2,-6
Cc1ccc(SCCC(=O)Nc2ccccc2Br)cc1,3,8,2,26*,3,1
CCN(CC)C(=O)[C@H]1CC(CC(=O)NC/C=C(\C)CCC=C(C)C)C(=O)N2CCc3c([nH]c4ccc(OC)cc34)[C@]12C (stereo partly drawn),nt,8,6,0,26*,nt
O=C(COC(=O)CC1CCCC1)Nc1cc2c(cc1Cl)C(=O)c1ccccc1C2=O,0,-3,10,2,13,3
Cc1ccccc1Nc1nc(N)nc(COC(=O)CCNS(=O)(=O)c2ccccc2)n1,-1,-2,5,3,28*,9
O=C(Nc1ccc(F)cc1)Nc1cccnc1Cl,-6,-2,-4,-1,3,-4
C=CCn1cnc2scc(-c3ccc(CC)cc3)c2c1=O,-2,-1,5,0,5,1
Cc1cc(NC(=S)N(Cc2ccc(Br)cc2)Cc2ccc(C(=O)O)cc2)ccc1Cl,-1,5,2,32*,4,-3
CCCCCn1c(=O)[nH]c2cc(C(=O)NCCc3ccc(OC)c(OC)c3)ccc2c1=O,1,-1,-9,-1,2,-1
COC(=O)CSc1snnc1-c1ccc(Cl)cc1Cl,3,1,4,16,0,0
NC(=O)c1c(NC(=O)c2ccco2)sc2c1CCC2,-2,4,-3,-2,7,-5
O=C(CN1C(=O)c2cccc([N+](=O)[O-])c2C1=O)NNC(=O)c1ccc(F)cc1,nt,0,-5,1,0,nt
CCOc1ccc(OCCC(=O)OCC(=O)NC2CCCCC2)cc1,4,22,7,7,31*,1
O=C(CCNc1cccc(Cl)c1)c1cccs1,-2,11,-4,5,6,-3
CCn1c(C)c(/C=N/Nc2nc3ccccc3s2)c2ccccc21,35*,3,1,2,14,5
S=c1[nH]nc(CCSCc2ccccc2)n1-c1ccccc1,-1,8,11,28*,4,-5
O=C(COc1ccc(Cl)cc1)NC1=NN(c2ccccc2)C(=O)C1,7,5,0,68*,6,6
